Laboratory results from PubChem BioAssay (NCI).
Where “and” joins values, the source holds several entries; their conditions need not be identical. Equal values may be shown once. This is part of a sample that, as a whole, favours compounds with a hit. Of some 83,000 tested, about 20% had one in any assay.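 Single-concentration screen, 48 h exposure, 96-well plates. Endpoint: percent growth. Below 10 = active.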 Calls of active or inactive are those of the source.

The compounds below were run on HL-60(TB) leukemia (assay: NCI-60 one-dose screen, 48 h (100 = growth as untreated, 0 = no growth, -100 = all killed)). Conditions: 10 µM unless noted.

| SMILES | growth |
| --- | --- |
| CC(=O)c1ccc(NCC(=O)Nc2ccccn2)cc1 | 109% (inactive) |
| CCN(CC)CC(C)(C)C(=O)/C=C/c1ccc(Cl)c(Cl)c1 | -10.2% (active) |
| N#Cc1ccc(NC(=O)c2ccc3cccnc3c2O)cc1 | 4.59% (active) |
| CCCC1CCC(=C2C(=O)CCC2=O)O1 (centres undefined) | 148% (inactive) and 153% (inactive) |
| Cc1[nH]n(C(=O)c2ccncc2)c(=O)c1N=Nc1ccc(F)c(Cl)c1 | 36.5% (inactive) |
| CCCCCCCCOC(=O)c1ccc(O)c(OC)c1 | 30.9% (inactive) |
| COc1ccc(/C=C2/SC(=S)NC2=O)c(OC)c1OC | 83.8% (inactive) |
| Nc1ccn(-c2ccc(Br)cc2)c(=O)n1 | 125% (inactive) |
| CCCCC[C@@H]1Cc2cc(O)c(C(=O)O)c3c2[C@H](C[C@]2(OC[C@@H](CC(=O)[C@@](C)(CC)C(=O)OC)[C@@H]2C)O3)O1 | 116% (inactive) |
| NS(=O)(=O)N(c1cc(C(F)(F)F)cc(C(F)(F)F)c1)C1CCN(Cc2ccc(C(F)(F)F)cc2)CC1 | 37.3% (inactive) |
| C[C@H](CCC(=O)O)[C@H]1CC[C@H]2[C@@H]3CC[C@@H]4/C(=C\c5ccco5)C(=O)/C(=C\c5ccco5)C[C@]4(C)[C@H]3CC[C@]12C | 29.9% (inactive) |
| COc1cc(/C=C/C(=O)c2c(C)n([O-])c3ccccc3[n+]2=O)cc(OC)c1OC | -10.8% (active) |
| C=C1CC[C@@H]2[C@](C)(COC(C)=O)[C@H](OC(C)=O)CC[C@@]2(C)[C@@H]1CC(Sc1ccccc1)C1=CCOC1=O (some centres undefined) | -46.5% (active) |
| CC[C@H](Nc1ncnc2nc[nH]c12)c1nc2cccc(NCc3ccc(C(=O)NO)o3)c2c(=O)n1-c1ccccc1 | 81.4% (inactive) |
| Cc1c(C(=O)NCCCc2ccccc2)sc2ncc(-c3ccc(Br)cc3)n12 | 90.1% (inactive) |
| CC(C)NC1CCC(Nc2ccnc3cc(Cl)ccc23)CC1 (centres undefined) | 57.9% (inactive) |
| CC[C@@]1(O)C(=O)OCc2c1cc1n(c2=O)Cc2c-1nc1ccccc1c2/C=N/OC(C)(C)C | -29% (active) |
| CC(C)(O)C1CCCN1C(=O)c1ccccc1I (centres undefined) | 89.3% (inactive) |
| COc1ccc(-c2cnnn2-c2nonc2-n2cccc2)cc1 | -37.9% (active) |
| CCCCCCNC(=O)Oc1ccc(/C(=C(\C)c2ccc(Cl)cc2)c2ccc(OCCN3CCCCC3)cc2)cc1 | -18.5% (active) |

| SMILES | growth |
| --- | --- |
| Cc1cccc(Cl)c1NC(=O)c1ccc2nc(NC(=O)NCCN(C)C)sc2c1 | 115% (inactive) |
| NC1=NC(SCc2ccccc2CCl)c2ncn(Cc3ccccc3CCl)c2N1 (centres undefined) | -25.5% (active) |
| O=C1NC(=O)C2(CCCC2C(=O)O)N1 (centres undefined) | 97.1% (inactive) |
| CCOC(=O)c1cnc2c(OC)ccc(OC)c2c1Cl | 127% (inactive) |
| CC1=C(C(=O)OC(C)C)C(c2ccc3c(c2)OCO3)NC(=S)N1 (centres undefined) | 105% (inactive) |
| C=CCNc1nnc(C)s1 | 139% (inactive) |
| COc1ccc(-n2nnc(C(=O)O)c2-c2cc(OC)c(OC)c(OC)c2)cc1 | 98.8% (inactive) |
| CC(C)=NNc1ccccn1 | 34.6% (inactive) |
| CC(C)(C)c1ccc(O)c(CNC2CCCCC2)c1 | 74.8% (inactive) and 77.1% (inactive) |
| CC1=C/C(O)CC(=O)Cc2nc(co2)C(=O)N2CCC=C2C(=O)OC(C(C)C)C(C)/C=C\C(=O)NC/C=C\1 (centres undefined) | 56.4% (inactive) |
| CN(C)c1ccc(Cc2ccc(N(C)C)cc2Cl)c(Cl)c1 | 5.92% (active) |
| Oc1ccc(Cl)cc1/C=N\NC(=S)N/N=C/c1cc(Cl)ccc1O | 12.2% (inactive) |
| CCOC(=O)c1ccncc1 | 97.3% (inactive) |
| O=c1oc2cc(OS(=O)(=O)c3ccccc3)c(Cl)cc2c2c1CCCCCC2 | 87.6% (inactive) |
| Cc1ccc([C@@H]2C[C@H](O)Cc3ccccc3N2)s1 | 121% (inactive) |
| COc1ccc(-c2cc(-c3cn(-c4cccc(Cl)c4)nc3-c3ccc(OC)cc3)[nH]c(=S)n2)cc1 | 60.4% (inactive) |
| Cc1ncc(C(=O)Nc2ccc(CN3CCN(C)CC3)c(C(F)(F)F)c2)cc1C#Cc1cnc(NC2CC2)c2ncccc12 | 34.1% (inactive) |
| COc1cc2nc(Cl)nc(NCCO)c2cc1OC | 104% (inactive) |
| COc1cc2cc(Oc3ccc(NC(=O)Nc4ccc(Cl)c(C(F)(F)F)c4)cc3)c(C)nc2cc1OCCN1CCCCC1 | 30.5% (inactive) |
